From PubChem BioAssay
The source made the active and inactive calls.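 Rule for the calls, unless noted: active = inhibition at or above 50% relative to wild type and mutant plate controls; inactive = inhibition below 50%.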

Legend:
[1] = inhibitors of TNFa-induced NFkB p65 translocation, primary screen, imaging, HUVEC, MLSMR starter and 10KST1 sets (AID 438;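 active = inhibition above 20% together with a positive visual image hit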;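 note: compound added about 3h40 before a 20 min TNFalpha stimulation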;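 for inhibition: signal is the nuclear over cytoplasmic p65 intensity ratio per well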); conditions: HUVEC TNFa-induced p65 nuclear translocation; cell count: measured here: nuclei count (cytotoxicity indicator), at 2.08 µM; inhibition: at 2 µM, stronger effect = higher value, 0% TNFa-plus-vehicle, 100% no-TNFa wells
[2] = reduction of polyQ htt aggregates in cells – imaging, exon1htt(103Q)mCFP cells, high-content imaging, primary screen (AID 483;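 active = visual image review flags a hit and inhibition of aggregation exceeds 20%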;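 note: compound exposure lasted 3 days before fixation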;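 for nuclei count: percent of the per-plate median nuclei count of sample wells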); conditions: exon1htt(103Q)mCFP cell line, aggregate imaging, at 2 µM; inhibition of aggregation: stronger effect = higher value; nuclei count: measured here: cell count, toxicity
[3] = endothelial E-selectin expression blockers – imaging, HUVEC, immunofluorescence, MLSMR starter and 10KST1 sets, primary screen (AID 487;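 active = visually confirmed hit in the image check and inhibition above 20%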;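 for inhibition: signal is fraction of cell area covered by stained E-selectin grains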;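 for nuclei count: 100% = median nuclei count of all wells on the same plate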); conditions: HUVEC TNFalpha-induced E-selectin immunofluorescence imaging, at 2 µM; inhibition: stronger effect = higher value; nuclei count: measured here: cell number, toxicity
[4] = Primary imaging screen for DUSP6 inhibitors that restore phospho-Erk in transfected HeLa cells, chemical complementation (AID 609;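 active = compounds giving at least 50% inhibition in the cell-based MKP-3 phosphatase rescue imaging test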;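 for inhibition: phospho-Erk level distribution per well compared with pooled transfected vehicle control wells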); conditions: HeLa MKP-3 transfected, phospho-Erk imaging KS statistic, at 10 µM, cells stimulated with TPA for 15 min
[5] = target: Dual specificity protein phosphatase 6 (Homo sapiens) (UniProt Q16828); assay: as above; conditions: HeLa MKP-3 transfected, phospho-Erk imaging KS statistic; at 10 µM; stronger effect = higher value; cells stimulated with TPA for 15 min
[6] = target: Voltage-gated potassium channel subunit beta-2 (Rattus norvegicus) (UniProt P62483); assay: inhibitors of rat Kvbeta2 reductase activity – biochemical, NADPH fluorescence, primary screen (AID 622;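 active = fluorescence slope higher than the sample average by over 3 SD, cut at about -0.22 in these data, passing the limit was not always enough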;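 note: slope of raw intensity against log time taken from 70 to 1610 s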); conditions: recombinant KvBeta, 4-cyanobenzaldehyde reduction, at 10 µM, stronger effect = higher value
[7] = target: Voltage-gated potassium channel subunit beta-2 (Rattus norvegicus) (UniProt P62483); assay: enhancers of rat Kvbeta2 NADPH turnover – biochemical, NADPH fluorescence, primary screen (AID 623;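 active = NADPH fluorescence slope more negative than the mean of all samples by about 3 SD, 99.7% confidence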;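 note: fluorescence intensity change per second fitted from 20 to 320 s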); conditions: Recombinant KvBeta, NADPH fluorescence decrease slope, 10 min; at 10 µM; stronger effect = lower value
[8] = target: Alpha-2C adrenergic receptor (Homo sapiens) (UniProt P18825); assay: compounds altering alpha2C-coupled GIRK flux – cell-based, HEK293 alpha2C/GIRK1/2, thallium flux, primary screen (AID 624;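 active = fluorescence slope after compound addition differing from the mean of all screened samples at 99.7% confidence, in either direction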;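 note: slope of fluorescence ratio to pre-addition baseline per second over 15 to 24 s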); conditions: thallium flux BTC fluorescence, at 10 µM, actives lie on both sides
[9] = inhibitors of larval lipid processing in zebrafish, primary screen, whole organism, PED6 fluorescence, gall bladder and intestine (AID 686;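 active = a full or partial loss of lipid-probe fluorescence in the fish gall bladder, intestine or both, judged by eye; inactive = no fluorescence loss, or compound toxic to the fish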;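 note: larvae 5 to 7 days old with five fish per well; signal comes from phospholipase A2 cleavage of quenched PED6 carried via bile; overnight exposure to compound and PED6 before scoring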); conditions: Zebrafish larvae PED6 lipid processing, fluorescence scoring; screened at 20 µM (by protocol)
[10] = loss of swimming-algae plug formation – whole organism, Chlamydomonas reinhardtii, WT vs cilia-less mutant, absorbance, 96-well, primary screen (AID 463189); conditions: Chlamydomonas reinhardtii gravitaxis, OD600 absorbance, 2 days; at 10 µM; stronger effect = higher value;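 note: 0% = wild type cc124 cells in DMSO and 100% = ciliumless bld1 mutant cells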
[11] = blockers of RIG-like receptor reporter activation – cell-based, Sendai virus stimulus, luciferase, 10K MLSCN set, TLR/RLR signaling modifier project, primary screen (AID 602276;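 active = inhibition at or above 50% at 10 µM; inactive = inhibition below 50%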;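 note: firefly luciferase from ISG56 promoter only with Renilla not read in this screen; 0% = Sendai virus plus DMSO and 100% = medium plus DMSO without virus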); conditions: HEK293 RL24 IRF3 luciferase reporter, at 10 µM, stronger effect = higher value
[12] = TLR3 IRF3 reporter activation blockers – cell-based, poly I:C stimulus, luciferase, 10K MLSCN set, primary screen (AID 602277;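 active = inhibition of the reporter signal at or above 50%; inactive = inhibition below 50%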); conditions: HEK293-TLR3 RL24 IRF3 luciferase reporter, at 10 µM, stronger effect = higher value
[13] = target: Muscarinic acetylcholine receptor M4 (Homo sapiens) (UniProt P08173); assay: M4-linked GIRK flux change, two-sided – cell-based, HEK293 M4/GIRK, thallium flux, BTC-AM, M4 allosteric agonist project, primary screen (AID 625;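 active = fluorescence slope after compound addition differing from the mean of all tested samples at 99.7% confidence, mostly higher but some lower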;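 note: thallium influx through GIRK channels coupled to M4 in HEK293 cells with BTC-AM dye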); conditions: at 10 µM, actives lie on both sides
[14] = measured here: cell density z-score
[15] = measured here: nuclear c-Myc green intensity z-score
[16] = measured here: nuclear pErk red intensity z-score, stronger effect = higher value

Dual specificity protein phosphatase 6 (Homo sapiens), sequence (Q16828 whole entry, looked up): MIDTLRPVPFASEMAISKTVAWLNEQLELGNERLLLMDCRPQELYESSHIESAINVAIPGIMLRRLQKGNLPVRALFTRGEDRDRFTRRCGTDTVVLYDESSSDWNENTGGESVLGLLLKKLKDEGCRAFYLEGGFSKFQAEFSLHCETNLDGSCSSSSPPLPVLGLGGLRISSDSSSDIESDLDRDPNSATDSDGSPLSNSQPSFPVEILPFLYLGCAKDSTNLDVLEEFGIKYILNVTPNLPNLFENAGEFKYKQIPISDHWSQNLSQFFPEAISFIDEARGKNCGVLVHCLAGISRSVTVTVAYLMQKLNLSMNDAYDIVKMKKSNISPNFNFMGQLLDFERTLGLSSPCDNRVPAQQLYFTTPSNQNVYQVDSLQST
Alpha-2C adrenergic receptor (Homo sapiens), sequence (P18825 whole entry, looked up): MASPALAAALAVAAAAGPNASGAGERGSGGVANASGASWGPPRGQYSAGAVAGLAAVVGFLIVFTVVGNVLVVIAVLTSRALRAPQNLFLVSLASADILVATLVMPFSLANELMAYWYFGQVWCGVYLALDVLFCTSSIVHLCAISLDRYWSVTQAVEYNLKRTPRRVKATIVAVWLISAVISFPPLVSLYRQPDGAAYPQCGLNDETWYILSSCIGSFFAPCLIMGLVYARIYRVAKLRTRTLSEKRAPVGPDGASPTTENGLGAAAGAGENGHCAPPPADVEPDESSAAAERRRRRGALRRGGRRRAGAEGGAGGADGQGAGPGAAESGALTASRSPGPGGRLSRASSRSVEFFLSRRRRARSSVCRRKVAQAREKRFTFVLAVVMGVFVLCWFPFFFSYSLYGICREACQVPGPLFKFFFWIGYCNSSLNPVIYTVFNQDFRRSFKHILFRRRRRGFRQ
Voltage-gated potassium channel subunit beta-2 (Rattus norvegicus), sequence (P62483 whole entry, looked up): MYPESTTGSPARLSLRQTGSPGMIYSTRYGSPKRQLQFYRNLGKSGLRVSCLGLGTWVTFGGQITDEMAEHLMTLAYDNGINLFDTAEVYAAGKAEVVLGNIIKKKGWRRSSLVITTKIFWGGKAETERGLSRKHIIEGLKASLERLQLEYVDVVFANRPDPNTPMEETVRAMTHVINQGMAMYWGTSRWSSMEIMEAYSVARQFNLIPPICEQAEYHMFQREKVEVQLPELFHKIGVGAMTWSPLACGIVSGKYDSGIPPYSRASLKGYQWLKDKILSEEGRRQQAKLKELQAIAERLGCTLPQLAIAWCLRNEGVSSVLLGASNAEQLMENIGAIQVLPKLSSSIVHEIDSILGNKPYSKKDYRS
Muscarinic acetylcholine receptor M4 (Homo sapiens), sequence (P08173 whole entry, looked up): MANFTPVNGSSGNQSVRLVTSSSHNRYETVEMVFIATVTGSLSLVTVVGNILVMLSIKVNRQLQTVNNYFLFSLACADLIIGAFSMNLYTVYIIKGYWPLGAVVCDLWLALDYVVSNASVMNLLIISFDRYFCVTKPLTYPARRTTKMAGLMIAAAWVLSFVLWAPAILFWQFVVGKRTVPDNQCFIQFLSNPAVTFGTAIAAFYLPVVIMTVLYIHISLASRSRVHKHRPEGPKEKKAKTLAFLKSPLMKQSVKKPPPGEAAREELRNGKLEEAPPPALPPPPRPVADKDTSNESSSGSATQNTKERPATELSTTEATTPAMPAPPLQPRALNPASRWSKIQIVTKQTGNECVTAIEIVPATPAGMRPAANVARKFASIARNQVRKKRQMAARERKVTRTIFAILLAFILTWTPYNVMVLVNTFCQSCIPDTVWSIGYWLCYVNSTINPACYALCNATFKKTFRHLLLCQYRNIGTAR

SMILES | cell count [1] | inhibition [1] | inhibition of aggregation [2] | nuclei count [2] [%] | inhibition [3] | nuclei count [3] [%] | z-score [4, 14] | z-score [4, 15] | z-score [4, 16] | inhibition [5] | fluorescence slope [6] | NADPH fluorescence slope [7] | slope [8] | outcome [9] | inhibition [10] | inhibition [11] | inhibition [12] | fluorescence slope [13]
CCCCCCCCNC(C)C(O)c1ccc(SC(C)C)cc1 (configuration not stated) | 561 | -16% (inactive) | -10.4% (inactive) | 105 | -40.8% (inactive) | 112 | 1.06 | -0.321 | -0.268 | 25.1% (inactive) | -0.477 (inactive) | -6.9e-05 (inactive) | 0.00365 (inactive) | inactive | 151% (active) | 19.5% (inactive) | -3.66% (inactive) | 
CCN(CC)C(=O)CSC1=C(C#N)C(c2ccco2)C(C(=O)OCCOC)=C(C)N1 (configuration not stated) | 393 | -8.6% (inactive) | 15.4% (inactive) | 104 | -184% (inactive) | 152 | 0.81 | -0.0131 | 1.47 | -3.98% (inactive) | -0.378 (inactive) | -3e-05 (inactive) | 0.00415 (inactive) | inactive | 14% (inactive) | 2.19% (inactive) | 16.7% (inactive) | 
C[C@]12C=CC(=O)C=C1CC[C@@H]1[C@@H]2[C@@H](O)C[C@@]2(C)[C@H]1CC[C@]2(O)C(=O)COC(=O)CCC(=O)O | 671 | -6.3% (inactive) | 6.5% (inactive) | 85.8 | -27.3% (inactive) | 120 | 1.3 | 0.17 | -0.0671 | 19.2% (inactive) | -0.471 (inactive) | -8e-05 (inactive) | 0.00574 (inactive) | inactive | 15.8% (inactive) | 6.58% (inactive) | 46.6% (inactive) | 
CC1(C)CC(=O)C=C(NCc2ccncc2)C1 | 623 | -5.3% (inactive) | -13.1% (inactive) | 100 | -98.8% (inactive) | 122 | 1.78 | -0.484 | -1.6 | 13.9% (inactive) | -0.497 (inactive) | -3.5e-05 (inactive) | 0.00534 (inactive) | inactive | -8.68% (inactive) | -0.503% (inactive) | 44.9% (inactive) | 
C=CCSc1nnc2n(-c3ccccc3OC)c(=O)c3c4c(sc3n12)CCC4 | 578 | -5.9% (inactive) | 15.1% (inactive) | 59.7 | -27% (inactive) | 126 | 0.876 | -0.888 | -0.633 | 7.73% (inactive) | -0.339 (inactive) | -1.1e-06 (inactive) | 0.00538 (inactive) | inactive | 43.3% (inactive) | 1.81% (inactive) | 0.316% (inactive) | 
O=C1OC(c2ccc(O)cc2)(c2ccc(O)cc2)c2ccccc21 | 608 | -5% (inactive) | 4.4% (inactive) | 77.9 | -50.7% (inactive) | 116 | 2.02 | -0.265 | -1.6 | 21.2% (inactive) | -0.449 (inactive) | -6.8e-05 (inactive) | 0.00467 (inactive) | inactive | -5.48% (inactive) | 11.5% (inactive) | 41.9% (inactive) | 
CC(C)(C)NCc1cc2ccccc2[nH]c1=O | 585 | 4.5% (inactive) | -3.4% (inactive) | 102 | -165% (inactive) | 146 | -1.28 | 1.15 | 0.508 | 16.8% (inactive) | -0.451 (inactive) | -4.7e-05 (inactive) |  | inactive | 3.94% (inactive) | 12.2% (inactive) | 18.4% (inactive) | 0.00463 (inactive)
COC(=O)c1cccc(Nc2cc(C)nc(-c3ccccc3O)n2)c1 | 614 | -12.4% (inactive) | -1% (inactive) | 92.7 | -86.5% (inactive) | 118 | -0.273 | 0.157 | -0.334 | 9.91% (inactive) | -0.279 (inactive) | -1.2e-05 (inactive) | 0.00663 (inactive) | inactive | 5.5% (inactive) | -10.3% (inactive) | -37.2% (inactive) | 
Cc1cc(-c2ccccc2)nnc1NCCN1CCOCC1 | 674 | 5.8% (inactive) | -29.4% (inactive) | 99.9 | -64.4% (inactive) | 119 | 0.561 | 0.88 | 0.22 | 25.7% (inactive) | -0.472 (inactive) | -2e-05 (inactive) | 0.00515 (inactive) | inactive | 15.7% (inactive) | 13.3% (inactive) | 33.7% (inactive) | 
Cc1nn(C)cc1/C=N/O | 677 | -4.1% (inactive) | -2.1% (inactive) | 83.6 | -8.8% (inactive) | 140 | 0.232 | -1.13 | -0.23 | -1.12% (inactive) | -0.494 (inactive) | -0.000175 (inactive) | 0.00422 (inactive) | inactive | 7.83% (inactive) | 15.8% (inactive) | 19% (inactive) | 
CC(=O)[C@H]1CC[C@H]2[C@@H]3CCC4=CC(=O)CC[C@]4(C)[C@H]3[C@H](O)C[C@]12C | 603 | -11.5% (inactive) | 8.3% (inactive) | 112 | -156% (inactive) | 135 | 1.17 | 0.758 | -0.978 | 7.39% (inactive) | -0.485 (inactive) | 4.5e-06 (inactive) | 0.00386 (inactive) | inactive | -5.96% (inactive) | -13.1% (inactive) | -16.3% (inactive) | 
